The supplement of paper PMC11732987, “Enantioselective OTUD7B fragment discovery through chemoproteomics screening and high-throughput optimisation” (Communications Chemistry, 2025)

Experiments:
Test in all cases: log2 ratio of Biotin-Ahx-Ub-VS probe labelling (fragment/DMSO); higher = less target engagement (more negative = stronger competition), active = hit call of the paper (q ≤ 0.05, log2 ratio ≤ -1)
Conditions in all cases: compound concentration: 200 uM; treatment time: 3 h
USP34 = USP34 (UniProt Q70CQ2)
Method in brief: (§1)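 HEK293T lysate (495 µg per sample, in Tris/CHAPS/IGEPAL buffer with protease inhibitors) was treated in triplicate with fragment at 200 µM or with DMSO for 3 h. It was then treated with Biotin-Ahx-Ub-VS (0.5 µM final) for 1 h. Labelled DUBs were NeutrAvidin-enriched, digested with LysC and trypsin, and run by diaPASEF LC-MS/MS. Spectronaut label-free quantities were global-median-normalised. Values are average log2 ratios fragment/DMSO by unpaired t-test, using proteins with ≥2 unique peptides.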

USP36 = target: T1, USP36 (UniProt Q9P275)
T1 sequence (whole entry): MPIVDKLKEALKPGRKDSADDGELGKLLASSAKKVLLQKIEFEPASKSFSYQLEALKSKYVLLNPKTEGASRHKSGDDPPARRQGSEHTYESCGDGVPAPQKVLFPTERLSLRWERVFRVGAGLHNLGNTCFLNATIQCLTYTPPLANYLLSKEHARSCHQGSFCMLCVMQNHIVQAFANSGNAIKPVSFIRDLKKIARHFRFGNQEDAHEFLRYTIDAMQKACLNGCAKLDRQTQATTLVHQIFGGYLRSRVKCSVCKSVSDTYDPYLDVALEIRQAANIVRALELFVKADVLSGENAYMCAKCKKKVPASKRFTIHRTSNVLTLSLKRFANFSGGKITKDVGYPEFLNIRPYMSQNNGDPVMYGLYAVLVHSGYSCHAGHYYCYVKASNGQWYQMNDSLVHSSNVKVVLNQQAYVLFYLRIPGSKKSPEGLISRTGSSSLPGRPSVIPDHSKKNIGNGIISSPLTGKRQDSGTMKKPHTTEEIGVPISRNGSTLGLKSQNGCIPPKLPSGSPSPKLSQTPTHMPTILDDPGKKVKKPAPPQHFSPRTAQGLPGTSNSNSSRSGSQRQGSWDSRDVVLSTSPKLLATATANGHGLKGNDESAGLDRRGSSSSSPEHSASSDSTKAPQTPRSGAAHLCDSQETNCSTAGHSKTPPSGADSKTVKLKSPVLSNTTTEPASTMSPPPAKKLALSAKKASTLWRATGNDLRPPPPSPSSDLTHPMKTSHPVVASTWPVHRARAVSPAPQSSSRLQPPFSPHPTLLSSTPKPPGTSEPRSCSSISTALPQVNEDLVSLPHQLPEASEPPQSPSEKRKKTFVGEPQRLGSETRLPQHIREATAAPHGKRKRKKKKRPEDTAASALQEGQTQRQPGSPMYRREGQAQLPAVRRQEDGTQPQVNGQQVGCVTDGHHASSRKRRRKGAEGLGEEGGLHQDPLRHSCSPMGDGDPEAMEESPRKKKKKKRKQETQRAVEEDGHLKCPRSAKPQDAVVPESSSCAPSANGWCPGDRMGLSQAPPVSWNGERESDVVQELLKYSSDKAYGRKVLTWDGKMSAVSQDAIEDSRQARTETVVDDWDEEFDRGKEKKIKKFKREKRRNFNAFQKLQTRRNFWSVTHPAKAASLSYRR
Method in brief: as §1

USP38 = target: T2, USP38 (UniProt Q8NB14)
T2 sequence (whole entry): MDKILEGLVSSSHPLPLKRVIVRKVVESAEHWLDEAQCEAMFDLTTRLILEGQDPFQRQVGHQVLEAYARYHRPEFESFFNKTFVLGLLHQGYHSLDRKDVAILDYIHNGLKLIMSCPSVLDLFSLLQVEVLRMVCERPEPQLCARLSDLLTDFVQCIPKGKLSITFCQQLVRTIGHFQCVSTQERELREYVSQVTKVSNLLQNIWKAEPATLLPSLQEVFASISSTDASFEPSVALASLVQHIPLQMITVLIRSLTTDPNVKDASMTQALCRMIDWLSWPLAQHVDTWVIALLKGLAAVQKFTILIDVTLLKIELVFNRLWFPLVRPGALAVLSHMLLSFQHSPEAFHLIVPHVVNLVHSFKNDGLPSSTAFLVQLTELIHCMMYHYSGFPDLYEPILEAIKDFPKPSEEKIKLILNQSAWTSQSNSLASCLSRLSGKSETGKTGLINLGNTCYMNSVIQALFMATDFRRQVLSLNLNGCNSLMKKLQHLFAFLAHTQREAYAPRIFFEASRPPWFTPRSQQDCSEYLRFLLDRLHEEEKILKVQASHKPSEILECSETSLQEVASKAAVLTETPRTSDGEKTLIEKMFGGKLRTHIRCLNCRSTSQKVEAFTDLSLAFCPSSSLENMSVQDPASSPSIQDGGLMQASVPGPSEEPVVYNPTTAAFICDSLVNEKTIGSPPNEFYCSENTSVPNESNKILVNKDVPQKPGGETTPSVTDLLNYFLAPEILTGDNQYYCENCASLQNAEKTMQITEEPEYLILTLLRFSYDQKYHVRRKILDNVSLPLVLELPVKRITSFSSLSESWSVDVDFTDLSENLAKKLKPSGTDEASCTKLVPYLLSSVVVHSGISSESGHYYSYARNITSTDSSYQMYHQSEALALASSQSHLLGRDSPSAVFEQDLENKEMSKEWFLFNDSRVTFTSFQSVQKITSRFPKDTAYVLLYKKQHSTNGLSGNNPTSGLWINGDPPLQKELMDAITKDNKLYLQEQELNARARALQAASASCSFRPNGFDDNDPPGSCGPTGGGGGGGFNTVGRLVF
Method in brief: as §1

USP39 = target: T3, USP39 (UniProt Q53GS9)
T3 sequence (whole entry): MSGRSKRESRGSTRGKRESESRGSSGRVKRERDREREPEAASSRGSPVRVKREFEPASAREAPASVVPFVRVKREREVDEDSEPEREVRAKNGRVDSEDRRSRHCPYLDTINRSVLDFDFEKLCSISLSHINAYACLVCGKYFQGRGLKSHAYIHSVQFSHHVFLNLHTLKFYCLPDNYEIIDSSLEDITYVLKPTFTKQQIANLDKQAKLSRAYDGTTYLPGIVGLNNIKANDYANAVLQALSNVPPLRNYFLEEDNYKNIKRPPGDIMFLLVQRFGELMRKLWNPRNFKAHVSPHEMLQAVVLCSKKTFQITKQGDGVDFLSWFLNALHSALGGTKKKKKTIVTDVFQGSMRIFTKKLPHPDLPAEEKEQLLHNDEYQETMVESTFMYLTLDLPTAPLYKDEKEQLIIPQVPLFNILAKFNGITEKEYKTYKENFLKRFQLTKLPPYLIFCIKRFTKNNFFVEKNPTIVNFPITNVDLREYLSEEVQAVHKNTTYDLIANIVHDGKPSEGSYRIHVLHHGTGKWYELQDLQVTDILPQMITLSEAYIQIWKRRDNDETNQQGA
Method in brief: as §1

USP4 = target: T4, USP4 (UniProt Q13107)
T4 sequence (whole entry): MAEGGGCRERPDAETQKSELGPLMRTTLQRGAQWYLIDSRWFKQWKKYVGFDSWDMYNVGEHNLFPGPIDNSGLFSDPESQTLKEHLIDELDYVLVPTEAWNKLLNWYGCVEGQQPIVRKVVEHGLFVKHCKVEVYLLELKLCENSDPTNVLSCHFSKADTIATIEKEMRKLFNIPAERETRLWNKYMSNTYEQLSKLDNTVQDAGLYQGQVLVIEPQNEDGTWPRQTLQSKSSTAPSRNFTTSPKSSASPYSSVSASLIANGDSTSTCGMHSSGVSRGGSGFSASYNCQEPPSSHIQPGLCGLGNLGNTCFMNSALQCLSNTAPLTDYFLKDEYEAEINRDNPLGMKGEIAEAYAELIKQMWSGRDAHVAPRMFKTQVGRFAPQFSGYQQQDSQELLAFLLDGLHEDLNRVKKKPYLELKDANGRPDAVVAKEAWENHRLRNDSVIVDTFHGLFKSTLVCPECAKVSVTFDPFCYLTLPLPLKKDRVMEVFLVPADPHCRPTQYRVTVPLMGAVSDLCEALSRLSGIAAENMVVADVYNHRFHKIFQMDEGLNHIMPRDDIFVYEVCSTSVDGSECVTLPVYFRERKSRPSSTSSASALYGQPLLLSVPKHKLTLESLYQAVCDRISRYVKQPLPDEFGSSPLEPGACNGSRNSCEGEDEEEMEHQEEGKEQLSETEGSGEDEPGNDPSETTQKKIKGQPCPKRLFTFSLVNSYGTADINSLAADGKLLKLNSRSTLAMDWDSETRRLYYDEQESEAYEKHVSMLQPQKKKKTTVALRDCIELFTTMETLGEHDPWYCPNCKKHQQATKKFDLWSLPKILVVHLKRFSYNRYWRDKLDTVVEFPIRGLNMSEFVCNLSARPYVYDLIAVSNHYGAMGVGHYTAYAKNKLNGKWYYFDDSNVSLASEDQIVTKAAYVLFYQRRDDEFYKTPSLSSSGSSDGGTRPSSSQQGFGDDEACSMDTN
Method in brief: as §1

Measured: log2 ratio of Biotin-Ahx-Ub-VS probe labelling

USP34, sequence (Q70CQ2 whole entry, the tested form may be a part): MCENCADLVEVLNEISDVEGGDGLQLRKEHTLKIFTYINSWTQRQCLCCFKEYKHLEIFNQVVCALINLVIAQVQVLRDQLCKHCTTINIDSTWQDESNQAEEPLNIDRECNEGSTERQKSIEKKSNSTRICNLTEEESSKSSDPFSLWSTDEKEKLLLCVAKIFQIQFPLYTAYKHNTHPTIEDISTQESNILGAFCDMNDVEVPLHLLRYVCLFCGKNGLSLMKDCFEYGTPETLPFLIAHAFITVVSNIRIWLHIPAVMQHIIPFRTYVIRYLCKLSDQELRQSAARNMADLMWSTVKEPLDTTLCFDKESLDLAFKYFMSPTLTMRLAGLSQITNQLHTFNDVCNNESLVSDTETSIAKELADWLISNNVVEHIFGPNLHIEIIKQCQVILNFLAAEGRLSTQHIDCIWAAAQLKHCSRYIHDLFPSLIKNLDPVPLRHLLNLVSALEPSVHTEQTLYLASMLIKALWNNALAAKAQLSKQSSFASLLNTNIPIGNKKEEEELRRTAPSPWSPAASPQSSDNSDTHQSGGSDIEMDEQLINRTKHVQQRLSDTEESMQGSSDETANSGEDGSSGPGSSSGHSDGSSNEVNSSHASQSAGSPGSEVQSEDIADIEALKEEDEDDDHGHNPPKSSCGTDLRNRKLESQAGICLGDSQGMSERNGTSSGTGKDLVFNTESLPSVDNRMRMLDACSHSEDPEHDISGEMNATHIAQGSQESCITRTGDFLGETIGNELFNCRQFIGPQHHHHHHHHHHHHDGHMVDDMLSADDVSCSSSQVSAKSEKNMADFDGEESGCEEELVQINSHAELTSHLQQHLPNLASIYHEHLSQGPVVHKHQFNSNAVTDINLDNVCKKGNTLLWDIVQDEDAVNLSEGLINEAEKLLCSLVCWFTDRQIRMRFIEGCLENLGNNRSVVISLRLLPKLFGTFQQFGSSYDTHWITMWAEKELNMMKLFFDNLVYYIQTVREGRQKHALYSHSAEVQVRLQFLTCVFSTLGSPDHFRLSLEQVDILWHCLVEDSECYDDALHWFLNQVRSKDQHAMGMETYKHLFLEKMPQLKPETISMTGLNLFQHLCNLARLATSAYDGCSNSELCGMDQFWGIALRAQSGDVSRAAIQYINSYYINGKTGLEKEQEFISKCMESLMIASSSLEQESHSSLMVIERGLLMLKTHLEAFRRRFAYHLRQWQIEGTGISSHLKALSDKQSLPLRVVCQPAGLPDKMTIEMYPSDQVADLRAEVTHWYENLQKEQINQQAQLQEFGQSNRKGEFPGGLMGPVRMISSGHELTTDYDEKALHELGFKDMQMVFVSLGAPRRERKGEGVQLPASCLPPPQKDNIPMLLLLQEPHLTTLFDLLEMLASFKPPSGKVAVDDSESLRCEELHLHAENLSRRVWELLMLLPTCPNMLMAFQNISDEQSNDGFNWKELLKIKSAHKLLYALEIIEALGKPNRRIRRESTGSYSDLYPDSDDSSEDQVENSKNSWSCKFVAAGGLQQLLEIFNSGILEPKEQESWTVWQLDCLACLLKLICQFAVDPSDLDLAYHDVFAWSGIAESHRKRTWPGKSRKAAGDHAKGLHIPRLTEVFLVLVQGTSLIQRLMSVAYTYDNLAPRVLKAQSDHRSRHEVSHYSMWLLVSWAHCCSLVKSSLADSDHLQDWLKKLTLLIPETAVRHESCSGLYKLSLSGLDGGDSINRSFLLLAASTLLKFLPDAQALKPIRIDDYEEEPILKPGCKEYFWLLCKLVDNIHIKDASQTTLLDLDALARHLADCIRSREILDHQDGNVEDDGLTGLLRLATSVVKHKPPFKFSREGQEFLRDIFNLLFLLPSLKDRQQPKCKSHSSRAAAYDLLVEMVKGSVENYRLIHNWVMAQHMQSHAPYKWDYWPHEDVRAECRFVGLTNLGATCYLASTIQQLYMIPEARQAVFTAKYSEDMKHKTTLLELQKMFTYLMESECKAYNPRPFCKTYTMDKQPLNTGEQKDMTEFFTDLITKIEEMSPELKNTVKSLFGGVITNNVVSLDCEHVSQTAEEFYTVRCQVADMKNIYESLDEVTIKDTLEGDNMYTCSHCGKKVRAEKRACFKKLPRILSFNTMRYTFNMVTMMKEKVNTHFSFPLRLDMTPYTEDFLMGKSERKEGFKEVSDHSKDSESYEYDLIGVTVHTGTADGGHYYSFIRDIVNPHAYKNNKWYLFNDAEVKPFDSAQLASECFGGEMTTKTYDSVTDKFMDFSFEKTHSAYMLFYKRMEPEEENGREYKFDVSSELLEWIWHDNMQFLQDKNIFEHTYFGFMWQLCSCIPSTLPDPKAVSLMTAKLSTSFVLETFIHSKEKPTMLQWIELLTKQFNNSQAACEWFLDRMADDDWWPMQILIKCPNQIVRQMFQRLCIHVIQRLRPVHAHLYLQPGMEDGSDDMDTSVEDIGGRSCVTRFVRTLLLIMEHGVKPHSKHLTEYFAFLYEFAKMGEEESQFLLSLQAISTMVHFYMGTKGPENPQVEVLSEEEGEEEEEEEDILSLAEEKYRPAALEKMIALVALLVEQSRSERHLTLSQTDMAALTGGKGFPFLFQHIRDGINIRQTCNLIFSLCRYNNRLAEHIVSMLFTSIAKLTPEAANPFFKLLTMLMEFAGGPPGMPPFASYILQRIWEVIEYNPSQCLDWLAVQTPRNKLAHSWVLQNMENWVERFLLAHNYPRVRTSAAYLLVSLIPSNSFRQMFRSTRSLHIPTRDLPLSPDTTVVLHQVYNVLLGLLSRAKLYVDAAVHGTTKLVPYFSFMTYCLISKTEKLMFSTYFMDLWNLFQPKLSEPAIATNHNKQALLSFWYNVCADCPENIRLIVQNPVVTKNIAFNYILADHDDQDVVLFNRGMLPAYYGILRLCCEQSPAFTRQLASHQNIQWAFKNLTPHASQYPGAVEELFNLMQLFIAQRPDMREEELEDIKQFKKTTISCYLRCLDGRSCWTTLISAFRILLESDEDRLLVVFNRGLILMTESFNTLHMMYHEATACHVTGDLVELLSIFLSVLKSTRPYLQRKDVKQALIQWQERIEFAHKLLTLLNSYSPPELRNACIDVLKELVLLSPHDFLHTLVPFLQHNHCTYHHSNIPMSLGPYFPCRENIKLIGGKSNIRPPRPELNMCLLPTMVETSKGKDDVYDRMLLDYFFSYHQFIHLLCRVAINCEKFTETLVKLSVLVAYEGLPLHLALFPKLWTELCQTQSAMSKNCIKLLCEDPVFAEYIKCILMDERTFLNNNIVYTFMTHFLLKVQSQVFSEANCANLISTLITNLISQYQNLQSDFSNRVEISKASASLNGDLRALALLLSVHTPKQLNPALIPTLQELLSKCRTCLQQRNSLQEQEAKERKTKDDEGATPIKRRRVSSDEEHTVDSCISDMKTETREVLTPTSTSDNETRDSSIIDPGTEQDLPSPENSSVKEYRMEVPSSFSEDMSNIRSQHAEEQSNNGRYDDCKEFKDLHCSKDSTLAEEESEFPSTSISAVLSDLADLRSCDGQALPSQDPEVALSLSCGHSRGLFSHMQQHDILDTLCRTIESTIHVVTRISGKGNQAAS

N#Cc1cnn(-c2ccccc2)c1NC(=O)CCl
inactive: USP34 0.0145 | USP36 -0.28 | USP38 -0.229 | USP39 -0.0134 | USP4 -0.24
